In ChEMBL document CHEMBL3988442, “University of Dundee, Small-Polar-MMV Screening Library” (2021) one finds Percent Effect data, which are given here for 60 compounds.

This assay has as its target AMP-activated protein kinase, AMPK (Homo sapiens) (UniProt P54646+O43741+P54619+Q9UGJ0+Q9Y478+Q13131+Q9UGI9). As to the kind of experiment: AMP-dependent Kinase enzyme assay. An in vitro enzyme assay that detects ADP turnover that is directly proportional to AMPK activity. This uses naive AMPK that is activated during the assay with MK-8722. Conditions: 30 µM. Set-up: scale not given: direction of the effect not stated beside the values. In kind it is functional.

As for `Cc1ccccc1-c1noc(-c2ccc(NCC3COCCO3)nc2)n1` (stereo not given), the Percent Effect worked out at 6.52%.
The value for `COc1ccc(NCCC(=O)NCc2cccnc2N(C)C)cc1` was 22.9%; that for `COC(=O)CC1CN(Cc2ccn(-c3ccc(F)cc3)n2)CCO1` (stereo not given) was -6.96%; that for `CCCC1COCCN1Cc1ccc(S(=O)(=O)NC)cc1` (stereo not given) was 0.167%.
For `CN1CCC(N(CCc2ccccc2)C(=O)COCC2CCCO2)CC1` (stereo not given) the value was -4.31%.
For the compound `CC(CN1CCOC1=O)NC(=O)c1cccc(C#N)c1` (stereo not given), the Percent Effect amounted to 11.8%.
On to `CC(C(=O)Nc1cccc(F)c1)N(C)CCN1CCOCC1` (stereo not given), for which the Percent Effect is 0.543%.
For `O=C(CCC1CCCO1)NCCN1CCCCC1` (stereo not given) the value was -1.67%; for `COc1cc(F)ccc1NC(=O)NCCNC(=O)OC(C)(C)C`, -6.81%.
With `CC(C)n1nccc1CN1Cc2nccn2CC1c1ccccc1` (stereo not given), the Percent Effect is -2.65%.
Take `CC(C)c1nn(C)cc1CNCc1cccc(N(C)C)c1`: the Percent Effect was -15.4%.
Take `CC(C)c1noc(CN2CCN(C(=O)OC(C)(C)C)C(C)C2)n1` (stereo not given): the Percent Effect is -3.51%.
The value for `CCOCC1(CNCc2cc(O)c3cc(C)ccc3n2)CC1` was -2.54%.
The value for `O=C(NCCc1cc(N2CCOCC2)nc(NC2CC2)n1)C1CCCO1` (stereo not given) was -0.703%; that for `O=C1CC[C@@H](C(=O)N2CCC(Cn3cc(C4CCCCC4)nn3)CC2)N1` was 4.87%; that for `COCCN(Cc1sccc1C)C(=O)c1c(O)cccc1F` was 0.607%.
For `Cc1nn(C)c(C)c1C1CCCN1C(=O)c1ccc(C(N)=O)s1` (stereo not given) the value was -0.19%; for `CC(Cc1cccc(F)c1)C(=O)NS(=O)(=O)c1ccc(F)cc1` (stereo not given), 0.261%; for `Cc1nc2cc(-c3nccn3C)nn2c(N2CCCC2)c1C`, 16.5%.
For the compound `CS(=O)(=O)NCc1cccc(COC2CCCCC2)c1`, the Percent Effect was 4.87%.
For `Cc1nsc(C(=O)NCCc2ccc(Cl)cc2)n1` the value was -0.0138%.
For `Cc1ccnn1CCN1CCCC2(CCC(=O)N(C3CCCC3)C2)C1` (stereo not given) the value was 15.1%; for `CC(C)OCCN1CCC(Nc2nccnc2C#N)CC1`, -5.15%.
Consider `CCn1nc(C(C)C)cc1C(=O)NCC1CCCN(c2ccccn2)C1` (stereo not given), for which the Percent Effect came out at 6.64%.
Consider `O=c1cc(N2CCCC2)cnn1Cc1noc(C2CCCO2)n1` (stereo not given), for which the Percent Effect was -1.31%.
The value for `Cc1ccc(C(=O)NCCN2CCOCC2)cc1N(C)S(C)(=O)=O` was 4.72%; that for `CNC(=O)NC(=O)CN1CCc2c(Br)ccc(F)c2C1` was 5.32%; that for `Cc1cnc(CN(C)Cc2cccc(OC(F)(F)F)c2)cn1` was -3.05%.
Regarding `CC1CN(C)CCN1C(=O)c1cccn1Cc1ccncc1` (stereo not given), the Percent Effect worked out at 1.97%.
For `CN(C)c1ccc(C(=O)Nc2cnn(Cc3ccccn3)c2)cc1` the value was -1.9%; for `Cc1cc(C)nc(NC2CC(=O)N(C)C2)n1` (stereo not given), -3.57%.
As to `NC(=O)CCn1ccc(NCc2cc(F)ccc2Br)n1`, the Percent Effect is -0.0146%.
Take `O=S(=O)(NCC1(c2cccs2)CCOCC1)c1ccc2c(c1)OCCO2`: the Percent Effect was -2.31%.
The value for `O=C1OCCCN1Cc1nc(-c2ccc(N3CCCCC3)cc2)no1` was -1.59%.
Take `Cc1cc(C(F)(F)F)nc(CNC(=O)CCn2cccn2)n1`: the Percent Effect amounted to 12.2%.
Take `Cc1nccn1[C@@H]1CC[C@@H](N(C)S(=O)(=O)c2ccc(F)cc2)[C@H]1O`: the Percent Effect worked out at 27.2%.
On to `CC(C)(C)CN(CCC#N)C(=O)c1cccc(CN2CCCC2)c1`, for which the Percent Effect is 7.06%.
For `O=C(C1CC(c2cccc(F)c2)=NO1)N1CCc2ccccc21` (stereo not given) the value was 13.6%.
Take `Cc1nn(C2CCCCC2)c2nc(C(C)(C)CN3CCOCC3)[nH]c12`: the Percent Effect was 12%.
Consider `COc1cc(NC2CCCN(c3ncccc3C#N)C2)cc(OC)c1` (stereo not given), for which the Percent Effect is -37.2%.
Take `CCc1nc(CCNc2ncccn2)sc1C`: the Percent Effect is -7.35%.
Turning to `CCOC(=O)NC1CCCN(c2cncc(Br)c2)C1` (stereo not given), the Percent Effect was 15.7%.
The value for `COc1cccc(CCC(=O)Nc2c(C)nn(C)c2C)c1OC` was 15.8%; that for `CC(C)c1cc(C(=O)NCC2CCCN(c3ncccn3)C2)n(C)n1` (stereo not given) was 5.97%.
With `Cc1c(CN2CCc3[nH]cnc3C2C(=O)O)[nH]c2ccc(F)cc12` (stereo not given), the Percent Effect was found to be 3.73%.
The value for `c1csc(N2CCN(c3ncnc4sccc34)CC2)n1` was 18.5%; that for `CC(C)c1nc(CN(C)S(=O)(=O)c2cccs2)cs1` was 4.38%; that for `O=C1NCCN2CCN(Cc3ccc(Cl)c(Cl)c3)CC12` (stereo not given) was -0.338%.
For `O=C1[C@@H]2C[C@H](O)CCN2C(=O)CN1CCSc1ccccn1`, the Percent Effect was -5.57%.
For `Cc1nc(CN2CCN(c3cc(CCN)ncn3)CC2)cs1` the value was -0.86%.
For `COCC(=O)NCCc1nc2cc(-c3ccc(OC)cc3)ncn2n1` the value was 8.07%; for `CCN1CC2(CCC1=O)CCN(Cc1cccc(OC(F)F)c1)CC2`, -0.304%; for `CC(C)Cc1noc(CN(C)C2CCS(=O)(=O)C2)n1` (stereo not given), -4.29%.
`OCC1(CCOc2ccccc2)CCN(c2ccc(Cl)cn2)CC1`: the Percent Effect is -2.64%.
For `CN(C)c1ccc(C(=O)N2CCC(c3cc4cnccc4[nH]3)CC2)cc1` the value was 20.5%.
For `CC1CN(c2ncnc3c2cnn3C)CCN1c1nccs1` (stereo not given) the value was 11.2%.
The value for `C=C(C)Cn1nc(C)c(CN2CCN(C3CCCCC3)C(=O)C2)c1C` was 10.7%.
`O=C(Nc1ccc(Br)cc1F)c1ccc(N2CCCCC2)nn1`: the Percent Effect worked out at 1.92%.
Turning to `CCC(=O)Nc1ccc(F)cc1OC`, the Percent Effect was -10.1%.
Turning to `Cc1nccn1CCCN1CCCC(c2ccccc2)C1` (stereo not given), the Percent Effect was -4.4%.
